This is part of a sample that, as a whole, favours compounds with a hit. Of some 83,000 tested, about 20% had one in any assay.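 For each line, cells grew in 96-well plates with the test compound present at a single concentration for 48 hours.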 Active and inactive are the calls of the source. Rule for the calls: active = growth percent below 10; inactive = the rest.
What was measured:
Test in all cases: NCI-60 one-dose screen, 48 h (100 = growth as untreated, 0 = no growth, -100 = all killed)
Conditions in all cases: 10 µM unless noted
HCT-15 colon = tested on: HCT-15 colon
HT29 colon = tested on: HT29 colon
SNB-75 CNS = tested on: SNB-75 CNS
SNB-19 CNS = tested on: SNB-19 CNS
U251 CNS = tested on: U251 CNS
PC-3 prostate = tested on: PC-3 prostate
SK-MEL-5 melanoma = tested on: SK-MEL-5 melanoma
UACC-62 melanoma = tested on: UACC-62 melanoma
LOX IMVI melanoma = tested on: LOX IMVI melanoma
SK-MEL-28 melanoma = tested on: SK-MEL-28 melanoma
SK-MEL-2 melanoma = tested on: SK-MEL-2 melanoma
EKVX NSCLC = tested on: EKVX NSCLC
SN12C renal = tested on: SN12C renal
UO-31 renal = tested on: UO-31 renal
TK-10 renal = tested on: TK-10 renal
ACHN renal = tested on: ACHN renal
CAKI-1 renal = tested on: CAKI-1 renal
A498 renal = tested on: A498 renal
CCRF-CEM leukemia = tested on: CCRF-CEM leukemia
MOLT-4 leukemia = tested on: MOLT-4 leukemia

Measured: growth

O=C(Nc1ccc(-c2ccc3c(c2)NC(=O)/C3=C\c2ccc[nH]2)cc1)Nc1ccc(Cl)c(Cl)c1
inactive: HCT-15 colon 41.4% | HT29 colon 10.7% | SNB-75 CNS 52.1% | SNB-19 CNS 67.5% | U251 CNS 21.9% | PC-3 prostate 64.7% | SK-MEL-5 melanoma 74.7% | UACC-62 melanoma 42.4% | LOX IMVI melanoma 26.2% | SK-MEL-28 melanoma 64.2% | SK-MEL-2 melanoma 88.9% | EKVX NSCLC 46.5% | SN12C renal 68.7% | UO-31 renal 54.9% | TK-10 renal 77.6% | ACHN renal 53.7% | CAKI-1 renal 39.1% | A498 renal 101% | CCRF-CEM leukemia 33.1% | MOLT-4 leukemia 33.5%

COc1ccc2[nH]c(O)c(N=Nc3nc(-c4ccc(C#N)cc4)cs3)c2c1
inactive: HCT-15 colon 68% | HT29 colon 79.1% | SNB-19 CNS 77.2% | U251 CNS 15.2% | PC-3 prostate 85.7% | SK-MEL-5 melanoma 53.7% | UACC-62 melanoma 72.7% | LOX IMVI melanoma 37.6% | SK-MEL-28 melanoma 68.9% | SK-MEL-2 melanoma 95.8% | EKVX NSCLC 63.9% | SN12C renal 20.3% | UO-31 renal 18.3% | TK-10 renal 55.3% | ACHN renal 22.2% | CAKI-1 renal 35.4% | A498 renal 13.2% | CCRF-CEM leukemia 86.4% | MOLT-4 leukemia 84.2%
active: SNB-75 CNS -3.1%

O=C(CSc1nnc(-c2ccc(-c3nc4ccc(Cl)cc4[nH]3)cc2)o1)Nc1ccc(Cl)cc1
active: HCT-15 colon 8.62% | SNB-75 CNS 2.16% | SNB-19 CNS -8.15% | U251 CNS -74.1% | PC-3 prostate -24.1% | SK-MEL-5 melanoma 8.87% | UACC-62 melanoma -44.8% | LOX IMVI melanoma -92.5% | SK-MEL-28 melanoma -73.6% | SN12C renal -11.6% | ACHN renal -69.3% | CAKI-1 renal -40.3% | CCRF-CEM leukemia 4.89% | MOLT-4 leukemia 5.53%
inactive: HT29 colon 23.1% | SK-MEL-2 melanoma 14.7% | EKVX NSCLC 48.4% | UO-31 renal 30.9% | TK-10 renal 73.7% | A498 renal 127%

COc1ccc(N=Nc2c(N)nn3c(N)c(C#N)c(-c4ccccc4)nc23)cc1
inactive: HCT-15 colon 70.8% | HT29 colon 60.9% | SNB-19 CNS 27.1% | U251 CNS 21% | PC-3 prostate 28.2% | SK-MEL-5 melanoma 34.2% | UACC-62 melanoma 36.3% | LOX IMVI melanoma 54.9% | SK-MEL-28 melanoma 66.6% | SK-MEL-2 melanoma 97.6% | EKVX NSCLC 38.9% | SN12C renal 40.8% | UO-31 renal 28.4% | TK-10 renal 57.4% | ACHN renal 25.7% | CAKI-1 renal 15.9% | A498 renal 113% | CCRF-CEM leukemia 72.7% | MOLT-4 leukemia 72.8%
active: SNB-75 CNS -15.8%

Nc1cc2ccccc2c(=O)n1NC(=O)c1ccc(Br)cc1
inactive: HCT-15 colon 99.4% | HT29 colon 118% | SNB-75 CNS 58.4% | SNB-19 CNS 84.5% | U251 CNS 96.1% | PC-3 prostate 95.3% | SK-MEL-5 melanoma 88.1% | UACC-62 melanoma 80.6% | LOX IMVI melanoma 84.2% | SK-MEL-28 melanoma 88% | SK-MEL-2 melanoma 108% | EKVX NSCLC 83.2% | SN12C renal 95.5% | UO-31 renal 74.9% | TK-10 renal 116% | ACHN renal 104% | CAKI-1 renal 83.8% | A498 renal 189% | CCRF-CEM leukemia 86.4% | MOLT-4 leukemia 90.8%

N#CC1=C(c2cccs2)Nc2c(c(-c3ccccc3)nn2-c2ccccc2)C12C(=O)Nc1ccccc12 (stereo not given)
inactive: HCT-15 colon 11.9% | SNB-75 CNS 60.5% | SNB-19 CNS 25.4% | U251 CNS 11.6% | SK-MEL-5 melanoma 23.9% | UACC-62 melanoma 48.5% | LOX IMVI melanoma 61.6% | SK-MEL-28 melanoma 15.2% | SK-MEL-2 melanoma 90.1% | EKVX NSCLC 14.8% | SN12C renal 55.3% | UO-31 renal 18.2% | TK-10 renal 18.1% | CAKI-1 renal 63.4% | MOLT-4 leukemia 15%
active: HT29 colon 6.67% | PC-3 prostate 6.98% | ACHN renal -26.9% | A498 renal -14.9% | CCRF-CEM leukemia 6.02%

Cc1cc(C)c2[nH]c(=O)c(C(c3nnnn3Cc3ccc4c(c3)OCO4)N3CCN(C)CC3)cc2c1 (stereo not given)
inactive: HCT-15 colon 110% | HT29 colon 110% | SNB-75 CNS 115% | SNB-19 CNS 101% | U251 CNS 104% | PC-3 prostate 111% | SK-MEL-5 melanoma 107% | UACC-62 melanoma 104% | LOX IMVI melanoma 100% | SK-MEL-28 melanoma 105% | SK-MEL-2 melanoma 105% | EKVX NSCLC 106% | SN12C renal 108% | UO-31 renal 103% | TK-10 renal 115% | ACHN renal 106% | CAKI-1 renal 97.7% | A498 renal 102% | CCRF-CEM leukemia 119% | MOLT-4 leukemia 82.3%

COc1ccc(C(=O)/C=C/c2ccc3c(c2)OCCO3)cc1S(N)(=O)=O
inactive: HCT-15 colon 41.9% | HT29 colon 33.4% | SNB-75 CNS 82.5% | SNB-19 CNS 51.4% | U251 CNS 12.2% | PC-3 prostate 103% | SK-MEL-5 melanoma 99.8% | UACC-62 melanoma 87.9% | LOX IMVI melanoma 23.7% | SK-MEL-28 melanoma 101% | SK-MEL-2 melanoma 114% | EKVX NSCLC 84.8% | SN12C renal 68.6% | UO-31 renal 48.5% | TK-10 renal 95.6% | ACHN renal 69.6% | CAKI-1 renal 85.6% | A498 renal 109% | CCRF-CEM leukemia 91% | MOLT-4 leukemia 37.4%

— PubChem BioAssay (NCI)
